Only a selection was taken, and hits are over-represented in it overall.
GIRK2 act – activators of NPY4-receptor-primed GIRK2 channels, summary, cell-based, HEK293, thallium flux; G protein-activated inward rectifier potassium channel 2 (Homo sapiens), P48051; HEK293 GIRK2/NPY4 cells, thallium flux fluorescence; 34,000 tested, under 10 active; activation (% efficacy), % for hits at 37.5 µM;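 active means primary screen hit, no activity in plain HEK293 cells, and in GIRK2-only cells above 5% efficacy rising with concentration; inactive means the rest, including fluorescent compounds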;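 further: efficacy is normalized control-subtracted fluorescence 15 s after thallium addition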
GluA2 TARP mod – modulators of GluA2-stargazin AMPA receptor complexes, primary screen, cell-based, membrane potential dye | Voltage-dependent calcium channel gamma-2 subunit (Mus musculus) + Glutamate receptor 2 … | HEK293 GluA2+stargazin, membrane potential dye (FDSS), glutamate EC50; hits were called plate by plate, in both directions | calls only at 30 µM | 40,000 tested, 3.5% active | AID 1259245, 2017;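 active means any of four per-well response measures lying three or more SD from its plate-wide compound average, in either direction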
Calls only; 0 = inactive; - = not tested or not shown; + = active, no number; ! = a repeat was not active.

SMILES | GIRK2 act | GluA2 TARP mod
COCCNC(=O)C(=O)Nc1ccc(F)c([N+](=O)[O-])c1 | 0 | 0
Cn1c(=O)c2cc(C(=O)NCCCN3CCCC3=O)sc2n(C)c1=O | 0 | +
COc1ccc(S(=O)(=O)CCC(=O)Nc2cccc(-c3nc4ccccc4s3)c2)cc1 | 0 | 0
COc1ccc(C(=O)Oc2c(S(=O)(=O)c3ccc(C)cc3)c(C)nn2C(C)(C)C)cc1OC | - | +
O=C(CSc1ccc(-c2ccccc2)nn1)Nc1ccccc1[N+](=O)[O-] | - | 0
CC(=O)Nc1ccc(S(=O)(=O)n2nc(C)c(C)c2C)cc1 | - | +
O=C(Cn1nc(C(=O)Nc2ccccc2)ccc1=O)Nc1ccc(OC(F)(F)F)cc1 | 0 | 0
CCc1ccc(S(=O)(=O)N2CCN(c3ccc4nnc(-c5ccco5)n4n3)CC2)cc1 | 0 | 0
O=S(=O)(/C=C/c1ccccc1)N1CCN(c2ccc(-c3ccco3)nn2)CC1 | 0 | 0
Cc1c(Cl)cccc1S(=O)(=O)NCC(O)(c1ccccc1)C(F)(F)F (stereo not given) | 0 | +
CC(=O)N1CCN(S(=O)(=O)c2ccc(C(=O)Nc3ccccn3)cc2)CC1 | 0 | 0
O=C(NCC(O)Cc1ccccc1)Nc1cccc(C(F)(F)F)c1 (stereo not given) | 0 | +
CCOc1ccc(C(=O)NCC(O)(c2ccco2)C2CC2)cc1 (stereo not given) | 0 | 0
Cn1cccc1C(O)CNC(=O)Nc1cccc(C(F)(F)F)c1 (stereo not given) | 0 | 0
CCOc1ccccc1NC(=O)CSc1nnnn1-c1cccc(C)c1 | 0 | +!
O=c1c2cc(-c3ccc(F)cc3)nn2ccn1Cc1nc(-c2ccccc2Cl)no1 | 0 | 0
COc1ccc(CC(=O)Nc2ccc3c(c2)CCCN3S(=O)(=O)c2ccc(C)cc2)cc1 | - | 0
COc1ccc(NC(=O)CC2SC(=O)N(CC(=O)c3ccccc3)C2=O)cc1 (stereo not given) | 0 | 0
Cc1c(C)n2c3c(=O)n(Cc4ccc(F)cc4)c(=O)n(C)c3nc2n1CCCN(C)C | 0 | +
COc1ccc(CCNC(=O)Nc2ccc3c(c2)N(C(=O)C(C)C)CCC3)cc1 | 0 | -
O=C(Cn1c2ccccc2c2ncn(Cc3ccccc3)c(=O)c21)NCc1ccc2c(c1)OCO2 | 0 | -
Cc1cc(C(=O)NC2CCCCC2N2C(=O)CSC2=O)c(C)o1 (stereo not given) | 0 | 0
COc1ccc(S(=O)(=O)NCc2ccccc2)cc1N(C)S(=O)(=O)c1ccc(Cl)cc1 | - | +
COc1ccc(C)cc1S(=O)(=O)NCCNc1cc(-n2cccn2)ncn1 | 0 | 0
COc1ccc(/C=C/c2nc3ccccc3s2)cc1S(=O)(=O)N1CCCCC1 | - | +
SMILES | GIRK2 act | GluA2 TARP mod
CC(C(=O)NCc1ccc(F)cc1F)n1nnc2ccccc2c1=O (stereo not given) | 0 | 0
COc1cc([N+](=O)[O-])cc2sc(NC(=O)c3ccno3)nc12 | 0 | +
OCCCc1nc2ccccc2n1Cc1ccc(F)cc1 | - | 0
COC(=O)c1scc(-c2ccc(C)cc2)c1S(=O)(=O)Nc1ccc(OC)c(OC)c1 | 0 | 0
CC(C)c1ccc(NC(=O)c2ccc(S(=O)(=O)NC3CC3)o2)cc1 | 0 | 0
CC(C)Sc1cccc(C(=O)Nc2nnc(-c3cccs3)o2)c1 | - | 0
COc1ccc(C(=O)/C=C/c2ccccc2Cl)c(OC)c1 | - | 0
COc1cccc(C(=O)NCC(O)(c2cccs2)C2CC2)c1OC (stereo not given) | 0 | 0
O=C(Nc1ccc2c(c1)CN(C(=O)c1cccs1)CC2)c1ccc2nsnc2c1 | 0 | 0
COc1cc([N+](=O)[O-])ccc1NC(=O)c1ccc(=O)n(Cc2ccc(F)cc2)c1 | 0 | +
CCCc1ccc(S(=O)(=O)NCCCN2CCOC(c3ccccc3)C2)cc1 (stereo not given) | 0 | -
Cc1cc(C)c(C)c(Cn2c(CCCO)nc3ccccc32)c1C | 0 | +
COc1cn(CC(=O)Nc2ccc(C)cc2)c(CSc2nc(C)cs2)cc1=O | 0 | +
Cn1cccc1CN(C(=O)Cn1c(=O)oc2ccccc21)C1CC1 | 0 | -
CC(=O)c1ccc(C(=O)Nc2sc3c(c2-c2nc4ccccc4s2)CCN(C(C)C)C3)cc1 | - | 0
CC(c1ccccc1)n1c(C2CC(=O)N(C(C)(C)C)C2)nc2ccccc21 (stereo not given) | - | +
COc1cn(-c2ccc(F)cc2)nc1C(=O)NCCCn1ccnc1 | 0 | +
Cc1ccc(S(=O)(=O)NCCn2nc(C)c(Cl)c2C)c(C)c1 | 0 | +
COc1ccc(NC(=O)Nc2cccc(-c3ccc(N4CCOCC4)nn3)c2)cc1OC | 0 | 0
Cc1nc(-c2cccc(NC(=O)C3CN(C(=O)c4cnccn4)C3)c2)cs1 | 0 | 0
COc1cccc2cc(C(=O)Nc3ccc(CC(=O)NC(C)(C)CO)cc3)oc12 | 0 | -

Screening data as filed in PubChem.
